# Experimental data as given in ChEMBL document CHEMBL1961873, “Compounds: GSK PKIS; Assays: Nanosyn kinase panel” (2012).
# Assays:
# [1] = biological target: Sphingosine kinase 1 (Homo sapiens) (UniProt Q9NYA1); conditions: at 1 µM;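 note: mean SPHK1 inhibition value reported from the GSK PKIS kinase panel screen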
# [2] = biological target: T1, Sphingosine kinase 2 (Homo sapiens) (UniProt Q9NRA0); conditions: at 0.1 µM
# T1 sequence (whole entry): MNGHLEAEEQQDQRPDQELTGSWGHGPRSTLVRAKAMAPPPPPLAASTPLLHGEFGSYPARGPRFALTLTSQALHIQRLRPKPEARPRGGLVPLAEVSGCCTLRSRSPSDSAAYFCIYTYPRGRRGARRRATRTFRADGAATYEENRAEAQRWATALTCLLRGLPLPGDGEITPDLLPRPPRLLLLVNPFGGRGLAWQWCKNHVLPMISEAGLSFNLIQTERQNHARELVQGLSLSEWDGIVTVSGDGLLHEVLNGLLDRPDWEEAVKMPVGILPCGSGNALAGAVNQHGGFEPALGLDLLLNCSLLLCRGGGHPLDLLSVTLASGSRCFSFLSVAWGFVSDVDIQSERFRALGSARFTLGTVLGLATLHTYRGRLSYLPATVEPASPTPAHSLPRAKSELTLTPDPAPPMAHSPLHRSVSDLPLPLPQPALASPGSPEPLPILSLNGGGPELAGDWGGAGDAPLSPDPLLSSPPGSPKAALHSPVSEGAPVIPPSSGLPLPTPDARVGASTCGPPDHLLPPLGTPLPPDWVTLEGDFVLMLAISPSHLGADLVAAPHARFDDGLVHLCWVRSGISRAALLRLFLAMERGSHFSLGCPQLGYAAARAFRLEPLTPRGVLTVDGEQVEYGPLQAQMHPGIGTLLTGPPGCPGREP
# [3] = biological target: T1, Sphingosine kinase 2 (Homo sapiens); conditions: at 1 µM
# [4] = biological target: Casein kinase II subunit alpha (Homo sapiens) (UniProt P68400); conditions: at 0.1 µM
# Sequence of Casein kinase II subunit alpha (Homo sapiens) (P68400 whole entry, looked up): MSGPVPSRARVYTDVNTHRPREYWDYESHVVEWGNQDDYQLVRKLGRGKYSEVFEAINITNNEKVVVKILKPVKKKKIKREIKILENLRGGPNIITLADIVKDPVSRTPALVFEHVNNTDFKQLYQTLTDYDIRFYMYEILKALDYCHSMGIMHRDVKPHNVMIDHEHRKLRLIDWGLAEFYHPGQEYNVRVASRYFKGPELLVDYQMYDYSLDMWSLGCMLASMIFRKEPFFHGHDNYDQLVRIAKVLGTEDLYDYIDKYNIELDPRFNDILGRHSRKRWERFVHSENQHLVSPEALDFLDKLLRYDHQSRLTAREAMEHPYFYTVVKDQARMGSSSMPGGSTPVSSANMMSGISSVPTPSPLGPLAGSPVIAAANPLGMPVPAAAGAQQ
# [5] = biological target: Casein kinase II subunit alpha (Homo sapiens) (UniProt P68400); conditions: at 1 µM
# [6] = biological target: T2, Inhibitor of nuclear factor kappa-B kinase subunit alpha (Homo sapiens) (UniProt O15111); conditions: at 0.1 µM
# T2 sequence (whole entry): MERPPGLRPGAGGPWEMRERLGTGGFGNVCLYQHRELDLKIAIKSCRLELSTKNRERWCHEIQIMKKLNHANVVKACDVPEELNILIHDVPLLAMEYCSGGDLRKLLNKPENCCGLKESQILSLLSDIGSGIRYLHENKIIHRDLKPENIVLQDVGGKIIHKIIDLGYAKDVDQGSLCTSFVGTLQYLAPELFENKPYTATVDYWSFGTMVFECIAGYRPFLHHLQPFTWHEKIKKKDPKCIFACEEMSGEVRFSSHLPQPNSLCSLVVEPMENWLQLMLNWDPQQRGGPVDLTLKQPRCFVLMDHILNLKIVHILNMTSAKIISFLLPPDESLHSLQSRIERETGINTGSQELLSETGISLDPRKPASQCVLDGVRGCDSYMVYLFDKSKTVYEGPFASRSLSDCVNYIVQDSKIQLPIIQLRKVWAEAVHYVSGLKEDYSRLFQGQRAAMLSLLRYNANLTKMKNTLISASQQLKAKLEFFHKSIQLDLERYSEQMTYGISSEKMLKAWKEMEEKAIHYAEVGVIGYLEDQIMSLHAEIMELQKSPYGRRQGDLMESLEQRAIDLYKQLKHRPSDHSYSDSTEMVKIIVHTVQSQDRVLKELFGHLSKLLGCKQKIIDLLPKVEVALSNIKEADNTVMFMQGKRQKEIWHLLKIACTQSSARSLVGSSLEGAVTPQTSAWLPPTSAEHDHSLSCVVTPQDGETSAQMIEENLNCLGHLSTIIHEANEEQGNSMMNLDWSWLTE
# [7] = biological target: T2, Inhibitor of nuclear factor kappa-B kinase subunit alpha (Homo sapiens); conditions: at 1 µM
# [8] = biological target: T3, Inhibitor of nuclear factor kappa-B kinase subunit beta (Homo sapiens) (UniProt O14920); conditions: at 0.1 µM
# T3 sequence (whole entry): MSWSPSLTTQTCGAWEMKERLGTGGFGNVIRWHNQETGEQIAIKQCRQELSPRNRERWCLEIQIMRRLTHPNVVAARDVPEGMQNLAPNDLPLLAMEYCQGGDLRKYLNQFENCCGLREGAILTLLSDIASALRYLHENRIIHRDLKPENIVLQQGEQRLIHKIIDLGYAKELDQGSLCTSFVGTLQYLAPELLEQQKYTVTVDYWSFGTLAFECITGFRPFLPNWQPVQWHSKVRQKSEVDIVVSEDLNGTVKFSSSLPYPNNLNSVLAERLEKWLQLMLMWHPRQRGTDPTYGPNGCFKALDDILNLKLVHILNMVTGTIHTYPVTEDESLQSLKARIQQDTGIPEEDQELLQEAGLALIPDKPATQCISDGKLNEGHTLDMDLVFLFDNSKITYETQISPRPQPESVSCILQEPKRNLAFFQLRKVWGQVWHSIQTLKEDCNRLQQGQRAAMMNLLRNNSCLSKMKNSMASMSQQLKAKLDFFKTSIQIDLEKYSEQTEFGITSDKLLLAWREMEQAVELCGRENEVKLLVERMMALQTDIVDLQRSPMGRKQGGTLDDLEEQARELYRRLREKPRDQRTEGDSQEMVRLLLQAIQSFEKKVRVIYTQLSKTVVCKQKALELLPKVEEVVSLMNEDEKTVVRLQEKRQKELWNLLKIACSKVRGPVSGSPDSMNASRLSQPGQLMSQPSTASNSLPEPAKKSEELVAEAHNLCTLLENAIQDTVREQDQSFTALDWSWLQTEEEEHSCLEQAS
# [9] = biological target: T3, Inhibitor of nuclear factor kappa-B kinase subunit beta (Homo sapiens); conditions: at 1 µM
# [10] = biological target: T4, Inhibitor of nuclear factor kappa-B kinase subunit epsilon (Homo sapiens) (UniProt Q14164); conditions: at 0.1 µM;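 note: mean inhibition of IKKε reported, from the GSK PKIS dataset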
# T4 sequence (whole entry): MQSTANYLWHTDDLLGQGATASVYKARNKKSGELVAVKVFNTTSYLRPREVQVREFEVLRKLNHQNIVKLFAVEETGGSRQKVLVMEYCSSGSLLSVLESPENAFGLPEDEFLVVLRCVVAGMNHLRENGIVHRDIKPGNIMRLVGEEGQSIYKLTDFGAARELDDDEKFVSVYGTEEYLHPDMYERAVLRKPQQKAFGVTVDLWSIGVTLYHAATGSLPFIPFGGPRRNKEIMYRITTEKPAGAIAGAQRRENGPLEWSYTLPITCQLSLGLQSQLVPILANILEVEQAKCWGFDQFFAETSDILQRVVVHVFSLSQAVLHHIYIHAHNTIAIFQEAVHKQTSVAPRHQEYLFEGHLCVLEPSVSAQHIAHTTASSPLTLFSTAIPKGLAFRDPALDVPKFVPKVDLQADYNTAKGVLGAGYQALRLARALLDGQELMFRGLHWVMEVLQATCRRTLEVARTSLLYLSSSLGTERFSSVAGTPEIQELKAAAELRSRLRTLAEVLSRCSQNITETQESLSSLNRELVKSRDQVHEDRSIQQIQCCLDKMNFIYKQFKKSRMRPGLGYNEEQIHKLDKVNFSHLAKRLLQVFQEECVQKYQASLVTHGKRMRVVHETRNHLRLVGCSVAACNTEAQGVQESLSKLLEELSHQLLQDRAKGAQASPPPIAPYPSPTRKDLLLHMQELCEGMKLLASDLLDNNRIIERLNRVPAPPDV
# Sequence of Sphingosine kinase 1 (Homo sapiens) (Q9NYA1 whole entry): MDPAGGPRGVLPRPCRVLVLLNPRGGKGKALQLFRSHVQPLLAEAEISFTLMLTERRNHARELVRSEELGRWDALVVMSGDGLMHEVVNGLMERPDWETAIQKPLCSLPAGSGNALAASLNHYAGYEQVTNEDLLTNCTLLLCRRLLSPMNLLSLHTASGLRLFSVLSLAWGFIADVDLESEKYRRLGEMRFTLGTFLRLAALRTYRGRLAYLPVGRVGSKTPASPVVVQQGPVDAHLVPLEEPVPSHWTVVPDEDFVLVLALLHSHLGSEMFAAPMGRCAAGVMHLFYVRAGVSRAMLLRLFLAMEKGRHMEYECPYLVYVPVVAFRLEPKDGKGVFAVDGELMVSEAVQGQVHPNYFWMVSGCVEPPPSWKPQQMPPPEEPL
smiles,measurement,setting,value
Fc1cccc(COc2ccc(Nc3ncnc4cc(-c5ccc[nH]5)sc34)cc2Cl)c1,inhibition,[1],4.94%
same,inhibition,[2],0.87%
same,inhibition,[3],-0.25%
same,inhibition,[4],1.61%
same,inhibition,[5],2.66%
same,inhibition,[6],2.16%
same,inhibition,[7],1.99%
same,inhibition,[8],2.5%
same,inhibition,[9],1.35%
same,inhibition,[10],2.66%
